# Test results as given in PMC5540273 (PLoS ONE, 2017).
# Tested on: T1, GRK3
# T1 construct: gene ADRBK2
# Settings: concentration: 1 μM,replicates: in singlicate; n = 1
# 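Note: KINOMEscan kinase panel screen.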
row,Compound,%Inh [%]
1,CNC(=O)c1ccccc1Sc1ccc2c(/C=C/c3ccccn3)n[nH]c2c1,44
2,Nc1nc(Nc2ccccc2)cc(-c2ccc3c(N)n[nH]c3c2)n1 [GSK2225749],0
3,CCN(CC)CCCCNc1ncc2cc(-c3c(Cl)cccc3Cl)c(NC(=O)NC(C)(C)C)nc2n1,28
4,Cc1cc(C(=O)Nc2ccc(Oc3ccc4nc(NC(=O)C5CC5)cn4n3)cc2)nn1-c1ccccc1,0
5,CN(C)CC(O)COc1ccc(Nc2nccc(-c3cnn4nc(N5CCOCC5)ccc34)n2)cc1 (stereo not drawn) [GW767488],0
6,Cl.Cl.Nc1nc(-c2ccc3c(N)n[nH]c3c2)cc(N2CCCC(NC(=O)c3ccccc3)C2)n1 (stereo not drawn) [GSK2286775],19
7,CN(C)CCOc1ccc(-c2cc(-c3c[nH]nc3-c3ccccn3)ccn2)cc1 [GW835314],12
8,C[C@@H]1CCN(C(=O)CC#N)C[C@@H]1N(C)c1ncnc2[nH]ccc12,0
9,Cl.Cl.NC[C@H](CC1CCCCC1)NC(=O)c1cc(Br)c(-c2ccnc3[nH]ccc23)s1 [GSK1581427],44
10,Cl.Cl.NC[C@H](Cc1ccc(C(F)(F)F)cc1)NC(=O)c1cc(Br)c(-c2ccnc3[nH]ccc23)s1 [GSK1487252],75
11,Cl.Oc1cc(-c2nc(-c3ccccc3)[nH]c2-c2ccncc2)ccc1Cl [SB-386023],0
12,C[C@H]1Oc2cc(cnc2N)-c2c(nn(C)c2C#N)CN(C)C(=O)c2ccc(F)cc21,0
13,C[C@@H](Oc1cc(-c2cnn(C3CCNCC3)c2)cnc1N)c1c(Cl)ccc(F)c1Cl,0
14,CCn1c(-c2nonc2N)nc2c(C#CC(C)(C)O)nc(OCCN)cc21.Cl.Cl [GSK902056],39
15,CCN(CC)CCOc1ccc(Nc2ncc3cc(-c4c(Cl)cccc4Cl)c(=O)n(C)c3n2)cc1 [SB-601273],57

# Tested on: GRK4
# Settings: concentration: 1 μM,replicates: in singlicate; n = 1
row,Compound,%Inh [%]
1,C=CC(=O)Nc1cc2c(Nc3ccc(F)c(Cl)c3)ncnc2cc1OCCCN1CCOCC1 [GW781483],39
2,CC(C)Nc1cc(-c2ccc3c(N)n[nH]c3c2)nc(N)n1 [GSK2221681],34
3,COc1ccc(C[C@@H](CN)NC(=O)c2cc(Br)c(-c3ccnc4[nH]ccc34)s2)cc1.Cl.Cl [GSK1389063],39
4,Cc1occc1-c1nc(N)c(OC[C@@H](N)Cc2c[nH]c3ccccc23)cc1-c1cc2c(C)n[nH]c2cn1 [GSK1660450],49
5,Cc1ccc2c(-c3ccncc3)c(-c3ccc(F)cc3)nn2c1.Cl [GW461484],0
6,O=C(NCCCN1CCOC1=O)c1cnc(NCc2cc(Cl)ccc2Cl)nc1NC1CCCC1,2
7,Cc1n[nH]c2ccc(-c3cc(OC[C@@H](N)Cc4ccccc4)cnc3-c3ccoc3)cc12.O=C(O)C(F)(F)F.O=C(O)C(F)(F)F [GSK507358],34
8,Cc1cc2cn[nH]c2cc1-c1cccc2c(N)c(C(N)=O)nnc12,28
9,NC(=O)c1cc(-c2ccccc2)cc2c(C3CCNCC3)c[nH]c12 [GSK301362],2
10,Cc1ccc(-n2nc(C(C)(C)C)cc2NC(=O)Nc2ccc(OCCN3CCOCC3)c3ccccc23)cc1 [GW839464],16
11,CC(C)N1C(=O)Cc2cc(Nc3ncc(C(F)(F)F)c(NCc4cccc(S(C)(=O)=O)c4)n3)ccc21,28
12,O=C(NCCNc1ccnc(NCc2ccc(F)cc2)n1)c1cc2ccccc2s1 [GSK1379944],0
13,CNC(=O)c1ccccc1Sc1ccc2c(/C=C/c3ccccn3)n[nH]c2c1,11
14,Nc1nc(Nc2ccccc2)cc(-c2ccc3c(N)n[nH]c3c2)n1 [GSK2225749],73
15,CCN(CC)CCCCNc1ncc2cc(-c3c(Cl)cccc3Cl)c(NC(=O)NC(C)(C)C)nc2n1,7
16,Cc1cc(C(=O)Nc2ccc(Oc3ccc4nc(NC(=O)C5CC5)cn4n3)cc2)nn1-c1ccccc1,6
17,CN(C)CC(O)COc1ccc(Nc2nccc(-c3cnn4nc(N5CCOCC5)ccc34)n2)cc1 (stereo not drawn) [GW767488],81
18,Cl.Cl.Nc1nc(-c2ccc3c(N)n[nH]c3c2)cc(N2CCCC(NC(=O)c3ccccc3)C2)n1 (stereo not drawn) [GSK2286775],55
19,CN(C)CCOc1ccc(-c2cc(-c3c[nH]nc3-c3ccccn3)ccn2)cc1 [GW835314],3
20,C[C@@H]1CCN(C(=O)CC#N)C[C@@H]1N(C)c1ncnc2[nH]ccc12,0
21,Cl.Cl.NC[C@H](CC1CCCCC1)NC(=O)c1cc(Br)c(-c2ccnc3[nH]ccc23)s1 [GSK1581427],88
22,Cl.Cl.NC[C@H](Cc1ccc(C(F)(F)F)cc1)NC(=O)c1cc(Br)c(-c2ccnc3[nH]ccc23)s1 [GSK1487252],8
23,Cl.Oc1cc(-c2nc(-c3ccccc3)[nH]c2-c2ccncc2)ccc1Cl [SB-386023],20
24,C[C@H]1Oc2cc(cnc2N)-c2c(nn(C)c2C#N)CN(C)C(=O)c2ccc(F)cc21,0
25,C[C@@H](Oc1cc(-c2cnn(C3CCNCC3)c2)cnc1N)c1c(Cl)ccc(F)c1Cl,10
26,CCn1c(-c2nonc2N)nc2c(C#CC(C)(C)O)nc(OCCN)cc21.Cl.Cl [GSK902056],14
27,CCN(CC)CCOc1ccc(Nc2ncc3cc(-c4c(Cl)cccc4Cl)c(=O)n(C)c3n2)cc1 [SB-601273],0
